Source: PubChem (National Center for Advancing Translational Sciences (NCATS))
An excerpt weighted towards active compounds, which were near 1.2% of everything screened.
pAkt inh – Akt phosphorylation inhibition | Neuro2A IGF-stimulated pAkt S473 HTRF, 20 min; hits give low values | activity change, % for hits at 50 µM | 360,000 compounds, 0.32% hits; in the data active = activity change below about -80%; inconclusive = mostly about -51% to -80%; also: % is scaled to controls: 0 for no effect and ±100 for the full control effect
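Neuro2A cells in DMEM with 0.5% FBS, overnight at 37 deg C, given compound at single 50 µM final, then IGF (6 nM final) for 20 min at 37 deg C. Lysed; phospho-Akt Ser473 by HTRF after 24 h, 665/615 ratio.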
RXFP1 ag – RXFP1 (human) receptor agonism; Potency, µM (highest dose often 57.5 µM), for inactives: at the top dose activation, hits mostly activators; HEK293T-RXFP1 cAMP TR-FRET, 30 min; response scale: percent of porcine relaxin response, buffer zero; 370,000 compounds, 0.3% hits; active = well fitted activation curve with a large enough effect; inconclusive = small, poorly fitted or top-dose-only effect; also: potency is read from the fitted curve at half-maximal effect; % is scaled to controls: 0 for no effect and ±100 for the full control effect; nearly all actives have a fitted effect of over 60% in size
Target sequence (Q9HBX9 whole entry, looked up): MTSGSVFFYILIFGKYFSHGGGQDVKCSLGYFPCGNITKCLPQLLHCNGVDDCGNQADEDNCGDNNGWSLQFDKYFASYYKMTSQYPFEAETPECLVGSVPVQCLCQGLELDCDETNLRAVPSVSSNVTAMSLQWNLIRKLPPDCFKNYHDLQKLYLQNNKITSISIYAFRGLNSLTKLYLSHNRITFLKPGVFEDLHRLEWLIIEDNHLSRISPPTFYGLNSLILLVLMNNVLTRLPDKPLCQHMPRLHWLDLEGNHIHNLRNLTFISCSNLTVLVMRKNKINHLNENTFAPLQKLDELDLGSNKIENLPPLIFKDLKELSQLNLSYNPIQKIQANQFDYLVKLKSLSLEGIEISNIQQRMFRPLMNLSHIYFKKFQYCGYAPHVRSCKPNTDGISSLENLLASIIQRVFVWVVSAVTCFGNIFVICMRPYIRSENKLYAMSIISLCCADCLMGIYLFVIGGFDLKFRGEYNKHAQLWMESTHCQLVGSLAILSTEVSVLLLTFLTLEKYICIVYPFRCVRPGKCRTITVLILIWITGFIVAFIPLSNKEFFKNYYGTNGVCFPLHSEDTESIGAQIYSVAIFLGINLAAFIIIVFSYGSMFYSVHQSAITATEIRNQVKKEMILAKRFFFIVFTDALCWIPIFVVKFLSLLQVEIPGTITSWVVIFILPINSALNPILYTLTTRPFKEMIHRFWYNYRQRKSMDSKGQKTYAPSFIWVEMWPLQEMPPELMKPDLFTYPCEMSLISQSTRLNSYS
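HEK293 cells stably expressing RXFP1, treated 30 min at 37C with compounds plus PDE4 inhibitor Ro 20174; cAMP measured by HTRF TR-FRET. Normalized to buffer and 29 nM porcine relaxin; EC50 by Hill fit.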
gsp agonist – gsp mutant agonism. gsp mutant cells, cAMP HTRF, 30 min. 340,000 compounds, 0.13% hits. Potency, µM (titrated, usually from 76.9 µM), for the others: at the highest dose activation (cAMP increase), actives largely listed as activators; active = well fitted activation curve with a large enough effect; inconclusive = small, poorly fitted or top-dose-only effect, or another doubt; inactive = no such curve, though single readings can be large or run the other way; cell line not stated here;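 also: phosphodiesterase inhibitor Ro 20-1724 added with compounds to block cAMP breakdown; potency is read from the fitted curve at half-maximal effect; nearly all actives have a fitted effect of over 60% in size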
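Cells stably selected in G418 were plated at 2000/well, grown 16-24 hr, then given compounds in DMSO with the PDE inhibitor […] (300 uM solution added) for 30 min at 37C; cAMP was read by HTRF.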
RXFP1 antag – blocks the human relaxin receptor RXFP1. 350,000 compounds, 0.59% hits. HEK293-RXFP1, relaxin-stimulated cAMP HTRF, 30 min; hits give low values. activity change, negative = inhibition, % at 57.5 µM;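 active = activity change of -60% or lower, but not beyond a set lower limit; inconclusive = change between -60% and -40%, or beyond the set limit; inactive = change above -40%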; also: % is scaled to controls: 0 for no effect and ±100 for the full control effect
gsp antagonist – gsp mutant antagonism. Potency, µM (titrated, usually from 76.9 µM), for the others: top-dose activity change, negative = inhibition, hits mostly inhibitors. 340,000 compounds, 0.4% hits. gsp-mutant cells, cAMP HTRF, 30 min; calls by dose curve; cell line not stated here;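 also: intracellular cAMP measured with PDE inhibitor Ro 20-1724 present during compound exposure; potency is read from the fitted curve at half-maximal effect; % is scaled to controls: 0 for no effect and ±100 for the full control effect; nearly all actives have a fitted effect of over 65% in size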
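HTRF cAMP read-out (cAMP-d2 plus anti-cAMP antibody-K in lysis buffer, 30 min RT). Before lysis, cells are exposed to compounds with […] for 30 min at 37C in DPBS containing Ca/Mg, BSA and Tween 20.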
* marks the source's active call; other numbers are inactive results; i = inactive; u = inconclusive; x = no result shown; [ ] = remark or other dose.

SMILES	pAkt inh	RXFP1 ag	gsp agonist	RXFP1 antag	gsp antagonist
CN(C)c1ccc(CNC(=O)C2CCN(C(=O)c3ccc(-n4ccc5ccccc54)s3)CC2)cc1	x	u	x	-7.2	x
Nc1nc(-c2ccccc2)c(-c2ccccc2)s1	i	2.1%	1.2%	1.7	-31.1%
COC(=O)c1sc(NC(=O)c2c(OC)cccc2OC)c(C#N)c1C	i	u	28.2µM*	0.1	46.2%
CC(C)(C)c1cc(C=O)cc(C(C)(C)C)c1O	x	x	x	-19.8	x
O=C(O)c1ccc2c(c1)C(=O)N([C@H](Cc1ccc(Cl)cc1)C(=O)O)C2=O	x	0.6%	x	x	x
O=C1C2CCCN2C(c2cccc(Br)c2)N1c1ccc(F)cc1 (stereo unspecified)	i	0.3%	10.1%	-7.0	-3.9%
COc1ccc(S(=O)(=O)Nc2cccc(S(=O)(=O)N3CCCCC3)c2)cc1	i	x	u	-2.6	-6.1%
CCN(CC)S(=O)(=O)c1ccc(C(=O)Nc2ccc(Cc3ccncc3)cc2)cc1	i	-0.1%	34.6%	-19.9	50.1µM*
O=C1C(=Cc2ccc(Cl)cc2)Cc2ccccc21	i	x	x	x	x
COc1ccc(/C=N/Nc2cc(C)nc3ccccc23)cc1	i	0.3%	-30.5%	-70.6*	8.8%
CCC(=O)N1N=C(c2ccc(NS(=O)(=O)c3ccccc3)cc2)CC1c1ccco1 (stereo unspecified)	i	x	5.1%	-12.4	31.6µM*
CC(=O)Nc1ccc(NC(=O)C2CCC(N3C(=O)C4C5C=CC(C6CC56)C4C3=O)CC2)cc1 (stereo unspecified)	x	0.0%	24.1%	2.4	8.1%
O=C(CN(Cc1ccccc1)S(=O)(=O)c1ccc(F)cc1)NCc1cccnc1	i	-1.9%	2.0%	-0.7	-5.6%
O=C(Nc1nc2c(F)cccc2s1)c1ccc2c(c1)OCCO2	x	-0.3%	x	x	x
CC1=CSC2=NC(=O)/C(=C/c3cccc(OC(=O)c4ccco4)c3)C(=N)N12	i	-0.5%	17.8%	-80.0*	0.5%
Oc1ccc(-c2nc(-c3ccccc3)c(-c3ccc(Br)cc3)[nH]2)cc1	x	2.4%	x	-4.9	x
c1coc(-c2ccc3ncnc(NCc4cccs4)c3c2)c1	x	-0.1%	x	x	x
Cc1cnn(C(=S)NCC2CCCO2)c1 (stereo unspecified)	-102.7%*	0.6%	4.2%	-1.2	6.7%
CCS(=O)(=O)c1oc(-c2ccc(F)cc2)nc1S(=O)(=O)c1ccccc1	x	-1.4%	x	-107.1*	x
CCOC(=O)/C=C/C(=O)Nc1ccc(Oc2ccccc2)cc1	i	2.6%	-15.3%[15.4 µM]	-64.0*	-1.0%
CCCCOC(=O)c1ccc(NC(=O)c2c(OC)cccc2OC)cc1	i	0.2%	11.2µM*	-5.6	-17.2%
FC(F)(F)c1cccc(Nc2nc3nonc3nc2Nc2ccc(Cl)cc2)c1	x	2.0%	x	-82.2*	x
CC(=O)Nc1ccc(NC(=O)CSc2ccc3nnc(-c4ccccn4)n3n2)cc1	i	8.91µM*	u	1.8	30.4%
Cc1cc(NC(=O)CSc2nc3ccsc3c(=O)n2CCCCC(=O)O)no1	i	0.0%	12.5%	21.4	-0.6%
COc1ccc(NC(=O)Cn2c(SCc3ccc(C)cc3)nc3cccnc32)c(OC)c1	x	0.4%	x	13.1	x
SMILES	pAkt inh	RXFP1 ag	gsp agonist	RXFP1 antag	gsp antagonist
COc1ccccc1Nc1sc(C(=O)c2ccc(C)cc2C)c(N)c1S(=O)(=O)c1ccccc1	x	1.3%	x	x	x
Cc1cccc(N=C2NC(=O)/C(=C/C=C/c3ccco3)S2)c1	i	0.2%	2.2%	-72.5*	-0.8%
Cc1cc(C)n(-c2nnc(Cl)c3ccccc23)n1	i	-1.6%	-43.9%	1.2	-16.9%
Cc1sc(-n2cccc2)c(C(C)NC(=O)Nc2ccccc2Cl)c1C (stereo unspecified)	x	3.5%	x	-13.7	x
Cc1ccc(-n2cc(-c3ccccc3)c3c(=O)[nH]cnc32)cc1	i	0.4%	-4.7%	x	-27.5%
CCCCCCCn1c2c(c(=N)c3c1CCC3)CCCC2	i	7.5%	2.6%[15.4 µM]	-14.6	x
CCOC(=O)C1CCN(C2=NC(=O)/C(=C/c3ccc(Cl)cc3)S2)CC1	i	-2.7%	44.8%	-29.4	-5.9%
CC(/C=C/c1ccco1)=N/NC(=O)c1ccccc1Cl	i	3.7%	-14.9%	-6.3	-5.7%
COc1nc(-c2ccc(C)cc2)ccc1-c1noc(-c2cccnc2)n1	-105.3%*	2.1%	-23.9%	-11.6	19.2%
CC(=O)N1c2c(cc(Br)cc2S(=O)(=O)NCc2ccc(C)cc2)CC1C (stereo unspecified)	i	1.1%	11.6%[15.4 µM]	7.1	35.5µM*
COC(=O)C1C(c2ccccc2)C(C(=O)O)C1c1ccccc1 (stereo unspecified)	i	-2.2%	9.6%	12.4	8.5%
COCCn1c(=N)c(C(=O)NCCc2ccc(OC)cc2)cc2c(=O)n3cccc(C)c3nc21	-106.7%*	1.0%	1.1%	-13.1	12.3%
CNC(=O)c1c(I)c(NC(=O)CCCCC(=O)Nc2c(I)c(C(=O)O)c(I)c(C(=O)NC)c2I)c(I)c(C(=O)O)c1I	x	x	x	14.6	x
N#CC1C(=O)c2ccccc2C1c1ccccc1 (stereo unspecified)	i	x	17.1%	-92.0*	14.8%
CCN(CC)C(=O)C1CCN(S(=O)(=O)c2ccc3c(c2)CCCN3C(=O)C2CCC2)CC1	i	-2.5%	7.5%	-79.0*	-19.3%
O=C(Cc1ccccc1)NNc1c2ccccc2nc2ccccc12	i	-3.4%	19.1%	-6.8	-17.1%
O=C(CCCn1c(=S)[nH]c2ccccc2c1=O)N1CCN(c2cccc(Cl)c2)CC1	x	1.5%	25.0%	-89.0*	8.8%
Cc1nnc2ccc(-c3cccc(NC(=O)c4ccc(Br)o4)c3)nn12	i	10.0%	u	-75.2*	-14.3%
CC(C)(C)c1nc(SCC(=O)c2ccccc2)c2ccccc2n1	i	-0.9%	4.5%[15.4 µM]	-66.8*	-17.1%
CCCCc1ccc(NC(=O)CSc2nc(=O)[nH]c3c2CCCC3)cc1	x	-0.5%	x	-10.3	x
COc1cc2ccccc2cc1C(=O)Nc1ccc(Cc2ccncc2)cc1	i	1.0%	-3.9%	-15.3	35.5µM*
Cc1ccc(C(=O)Nc2sc(C(=O)N(C)C)c(C)c2C#N)cc1	i	2.7%	-1.0%[15.4 µM]	-7.3	9.5%
CCCc1nnc(NC(=O)c2nc(S(=O)(=O)Cc3ccc(C)cc3)ncc2Cl)s1	i	-2.9%	-11.2%	-10.9	28.2µM*
